Several values for one entry are separate records, joined by “and”; a condition that tells them apart may be missing. Equal values may be shown once. Where a structure was tested more than once in an assay, its records may differ in their call. Activity calls are given as the source filed them. Rule for the calls: active = hit-call score of the fitted dose curve at least 0.9, where 1 is the maximum; inactive = score below 0.9.

Outcome and AC50 data for 6 compounds are collected here from PubChem BioAssay (EPA / NIEHS).

Read-out in test [1]: Interleukin-1 alpha (IL1a), IL1A (gene 3552)
Nature of the test: BSK_KF3CT_IL1a: BioMAP Diversity Plus: KF3CT Assay for Interleukin-1 alpha (IL1a) Biomarker Activity (AID 2283070). To be noted: primary human keratinocytes with fibroblasts; actives raise or lower the signal. Put shortly: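 Primary skin co-culture (keratinocytes, foreskin fibroblasts), 24 h exposure; ELISA for IL-1a; bidirectional curve fit vs DMSO.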

Read-out in test [2]: TIMP metallopeptidase inhibitor 2 (TIMP2), TIMP2 (gene 7077)
Description: BSK_KF3CT_TIMP2: BioMAP Diversity Plus: KF3CT Assay for TIMP metallopeptidase inhibitor 2 (TIMP2) Biomarker Activity (AID 2283071). To be noted: primary human keratinocytes with fibroblasts; actives raise or lower the signal. Put shortly: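 ELISA readout of TIMP-2 in keratinocyte plus foreskin fibroblast co-cultures (human skin primary cells), 24 h post-dose. Gain or loss of signal fitted relative to DMSO.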

Read-out in test [3]: Transforming growth factor beta 1 (TGFb1), TGFB1 (gene 7040)
Nature of the test: BSK_KF3CT_TGFb1: BioMAP Diversity Plus: KF3CT Assay for Transforming growth factor beta 1 (TGFb1) Biomarker Activity (AID 2283072). To be noted: primary human keratinocytes with fibroblasts; actives raise or lower the signal. Put shortly:
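Read-out: ELISA for TGF-b1 in keratinocyte/foreskin fibroblast human skin co-culture, 24 h after dosing; bidirectional curve fit vs DMSO baseline; gain or loss of signal scored.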

Read-out in test [4]: C-C motif chemokine 2 (Homo sapiens) (UniProt P13500)
Nature of the test: BSK_KF3CT_MCP1: BioMAP Diversity Plus: KF3CT Assay for Monocyte Chemoattractant Protein 1 (MCP1/CCL2) Biomarker Activity (AID 2283073). To be noted: primary human keratinocytes with fibroblasts; actives raise or lower the signal. Put shortly:
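ELISA readout of MCP-1 after 24 h chemical dosing of a human skin primary co-culture of keratinocytes and foreskin fibroblasts. Activity was fitted in both directions against DMSO.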

Read-out in test [5]: Matrix Metallopeptidase 9 (MMP9), MMP9 (gene 4318)
Description: BSK_KF3CT_MMP9: BioMAP Diversity Plus: KF3CT Assay for Matrix Metallopeptidase 9 (MMP9) Biomarker Activity (AID 2283074).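 For AC50: MMP9 protein level quantified by ELISA in the co-culture.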 Particulars: primary human keratinocytes with fibroblasts; actives raise or lower the signal. Put shortly: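 ELISA read-out of MMP-9 at 24 h post-dosing in a co-culture of human skin keratinocytes and foreskin fibroblasts. Gain or loss of signal was fitted in both directions against DMSO.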

Read-out in test [6]: urokinase plasminogen activator (uPA), PLAU (gene 5328)
Description: BSK_KF3CT_uPA: BioMAP Diversity Plus: KF3CT Assay for urokinase plasminogen activator (uPA) Biomarker Activity (AID 2283075). To be noted: primary human keratinocytes with fibroblasts; actives raise or lower the signal. Put shortly:
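Skin co-culture (keratinocytes + foreskin fibroblasts), human primary; 24 h post-dose; uPA by ELISA; gain/loss fit vs DMSO baseline.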

Read-out in test [7]: CD40, CD40 (gene 958)
Description: BSK_LPS_CD40: BioMAP Diversity Plus: LPS Assay for CD40 Biomarker Activity (AID 2283076). Particulars: primary human HUVEC with PBMC; actives raise or lower the signal. Put shortly:
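Cells were dosed, incubated 24 h, then assayed for CD40 by ELISA. Gain or loss of signal was analysed relative to DMSO controls. The culture paired human umbilical vein endothelium with peripheral blood mononuclear cells.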

Read-out in test [8]: Interleukin-8 (IL8), CXCL8 (gene 3576)
Nature of the test: BSK_LPS_IL8: BioMAP Diversity Plus: LPS Assay for Interleukin-8 (IL8) Biomarker Activity (AID 2283078). Particulars: primary human HUVEC with PBMC; actives raise or lower the signal. Put shortly: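 Readout is IL-8 by ELISA, taken 24 h after compounds were added to LPS-stimulated endothelial/PBMC co-cultures. Both increases and decreases relative to DMSO control were scored through bidirectional fitting.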

Test [9] can be described thus: BSK_LPS_SRB: Viability Assessment in the BioMAP Diversity Plus: LPS Assay (AID 2283079).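 Note: total protein by sulforhodamine B absorbance as a cytotoxicity measure; measured one day after compound addition.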 To be noted: primary human HUVEC with PBMC. Put shortly:
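Readout is SRB absorbance at 560 nm (0.1% stain, TCA-fixed parallel cultures) as a total-protein cytotoxicity measure. Cells: primary human umbilical vein endothelium plus peripheral blood mononuclear cells, 24 h after chemical exposure; DMSO served as baseline.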

Read-out in test [10]: Interleukin-1 alpha (IL1a), IL1A (gene 3552)
Nature of the test: BSK_LPS_IL1a: BioMAP Diversity Plus: LPS Assay for Interleukin-1 alpha (IL1a) Biomarker Activity (AID 2283080). To be noted: primary human HUVEC with PBMC; actives raise or lower the signal. Put shortly:
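ELISA read-out of IL-1 alpha from a human primary vascular co-culture (endothelium plus PBMC) under LPS, sampled 24 hours post-dosing. Activity was fitted in both directions relative to DMSO controls.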

Read-out in test [11]: Monocyte Chemoattractant Protein-1 (MCP1), CCL2 (gene 6347)
Nature of the test: BSK_LPS_MCP1: BioMAP Diversity Plus: LPS Assay for Monocyte Chemoattractant Protein-1 (MCP1) Biomarker Activity (AID 2283081).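 For AC50: secreted MCP-1 protein quantified by ELISA in culture supernatant.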 To be noted: primary human HUVEC with PBMC; actives raise or lower the signal. Put shortly:
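Human endothelial–PBMC co-cultures were dosed with chemical, then LPS-driven MCP-1 levels were quantified by ELISA at 24 h. Activity in either direction was fitted versus DMSO negative control.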

Test [12] in a line: BSK_LPS_PGE2: BioMAP Diversity Plus: LPS Assay for Prostaglandin E2 (PGE2) Biomarker Activity (AID 2283082).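 For AC50: secreted prostaglandin E2 measured by ELISA in LPS-stimulated co-culture.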 Particulars: primary human HUVEC with PBMC; actives raise or lower the signal. Put shortly: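 ELISA read-out of PGE2 from human umbilical vein endothelial cells co-cultured with peripheral blood mononuclear cells under LPS, 24 h post-dose. Gain or loss of signal scored relative to DMSO baseline.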

Read-out in test [13]: Tissue Factor, F3 (gene 2152)
Description: BSK_LPS_TissueFactor: BioMAP Diversity Plus: LPS Assay for Tissue Factor Biomarker Activity (AID 2283084). Particulars: primary human HUVEC with PBMC; actives raise or lower the signal. Put shortly:
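ELISA signal for cell-surface Tissue Factor (CD142) was read 24 h after compound dosing of an LPS-stimulated human endothelial–PBMC primary co-culture. Gain or loss of signal was scored relative to DMSO.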

Read-out in test [14]: Tumor necrosis factor (Homo sapiens) (UniProt P01375)
Description: BSK_LPS_TNFa: BioMAP Diversity Plus: LPS Assay for Tumour Necrosis Factor alpha (TNFa) Biomarker Activity (AID 2283085). Particulars: primary human HUVEC with PBMC; actives raise or lower the signal. Put shortly:
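HUVEC/PBMC co-culture, LPS-stimulated; 24 h post-dose; TNFa by ELISA; gain or loss of signal fitted bidirectionally vs DMSO baseline.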

Read-out in test [15]: Vascular cell adhesion molecule 1 (VCAM1), VCAM1 (gene 7412)
Nature of the test: BSK_LPS_VCAM1: BioMAP Diversity Plus: LPS Assay for Vascular cell adhesion molecule 1 (VCAM1) Biomarker Activity (AID 2283086). Particulars: primary human HUVEC with PBMC; actives raise or lower the signal. Put shortly: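 ELISA read-out of VCAM-1 at 24 h post-dosing in an LPS-driven HUVEC/PBMC primary human co-culture; gain or loss of signal fitted bidirectionally against DMSO baseline. Cytotoxicity tracked in parallel cultures by SRB total-protein staining.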

Read-out in test [16]: CD38, CD38 (gene 952)
Description: BSK_SAg_CD38: BioMAP Diversity Plus: SAg Assay for CD38 Biomarker Activity (AID 2283087). Particulars: primary human HUVEC with PBMC; actives raise or lower the signal. Put shortly: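 Measures CD38 on a human endothelial/PBMC co-culture driven by SEB and TSST-1, 24 h after compound exposure, using ELISA with fluorescence detection; DMSO defines baseline for bidirectional curve fitting.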

Read-out in test [17]: CD40, CD40 (gene 958)
Description: BSK_SAg_CD40: BioMAP Diversity Plus: SAg Assay for CD40 Biomarker Activity (AID 2283088). To be noted: primary human HUVEC with PBMC; actives raise or lower the signal. Put shortly:
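Compounds were dosed onto a human primary endothelial–PBMC co-culture, and after 24 h CD40 was quantified by ELISA using a fluorescence signal. Activity in either direction was fitted relative to DMSO.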

Read-out in test [18]: CD69, CD69 (gene 969)
Description: BSK_SAg_CD69: BioMAP Diversity Plus: SAg Assay for CD69 Biomarker Activity (AID 2283089).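 For AC50: cell surface CD69 protein quantified by ELISA with fluorescence detection.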 Particulars: primary human HUVEC with PBMC; actives raise or lower the signal. Put shortly:
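Values derive from bidirectional fitting relative to DMSO vehicle. Cells: umbilical vein endothelium plus peripheral blood mononuclear cells, treated 24 h before fluorescent ELISA for CD69.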

Read-out in test [19]: E-selectin (Homo sapiens) (UniProt P16581)
Description: BSK_LPS_Eselectin: BioMAP Diversity Plus: LPS Assay for Eselectin Biomarker Activity (AID 2283077). Particulars: primary human HUVEC with PBMC; actives raise or lower the signal. Put shortly:
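Primary human vascular co-culture (endothelium plus PBMC) was dosed with chemical, then E-selectin quantified by ELISA at 24 h. Endpoint values derive from bidirectional curve fitting relative to DMSO.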

Read-out in test [20]: Macrophage colony-stimulating factor (MCSF), CSF1 (gene 1435)
Nature of the test: BSK_LPS_MCSF: BioMAP Diversity Plus: LPS Assay for Macrophage colony-stimulating factor (MCSF) Biomarker Activity (AID 2283083). Particulars: primary human HUVEC with PBMC; actives raise or lower the signal. Put shortly: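 ELISA readout of M-CSF after 24 h compound exposure in a human endothelial/PBMC co-culture. Activity, in either direction, is fitted relative to DMSO vehicle.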

Sequence of Tumor necrosis factor (Homo sapiens) (P01375 whole entry, looked up): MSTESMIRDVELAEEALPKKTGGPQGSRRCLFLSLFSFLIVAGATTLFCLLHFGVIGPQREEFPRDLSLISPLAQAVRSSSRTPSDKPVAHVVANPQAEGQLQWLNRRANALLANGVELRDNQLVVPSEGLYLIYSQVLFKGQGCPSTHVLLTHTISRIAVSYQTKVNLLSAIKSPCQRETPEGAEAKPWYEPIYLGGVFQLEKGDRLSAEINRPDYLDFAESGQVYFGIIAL
Sequence of E-selectin (Homo sapiens) (P16581 whole entry, looked up): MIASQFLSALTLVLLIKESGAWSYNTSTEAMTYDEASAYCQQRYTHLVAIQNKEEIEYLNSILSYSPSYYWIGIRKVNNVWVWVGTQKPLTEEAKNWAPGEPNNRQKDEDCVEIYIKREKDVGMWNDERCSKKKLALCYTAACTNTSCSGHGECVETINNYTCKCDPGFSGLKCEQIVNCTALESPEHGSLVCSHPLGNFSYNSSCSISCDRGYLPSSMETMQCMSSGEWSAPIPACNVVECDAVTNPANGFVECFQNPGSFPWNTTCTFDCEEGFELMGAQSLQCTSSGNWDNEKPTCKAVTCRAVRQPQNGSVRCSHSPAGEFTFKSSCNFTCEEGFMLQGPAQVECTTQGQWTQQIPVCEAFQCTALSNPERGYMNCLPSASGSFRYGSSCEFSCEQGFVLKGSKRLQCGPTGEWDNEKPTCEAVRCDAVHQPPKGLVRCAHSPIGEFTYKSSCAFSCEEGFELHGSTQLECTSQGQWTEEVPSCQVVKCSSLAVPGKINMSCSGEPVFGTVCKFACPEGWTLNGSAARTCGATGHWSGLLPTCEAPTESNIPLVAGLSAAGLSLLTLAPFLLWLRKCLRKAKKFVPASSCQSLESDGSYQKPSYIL

For `[N-]=[N+]=[N-]`, the outcome in test [1], in test [2], in test [3], in [4], in test [5] and in [6] was inactive. Moreover, the result in [7], in [8], in test [9], in [10], in test [11] and in test [12] was inactive. The result in test [13], in test [14], in test [15], in [16], in test [17] and in test [18] was inactive.

Turning to `O=c1ssc(Cl)c1Cl`, the AC50 in test [1] was 3.02 µM (active); in test [2] it was 2.71 µM (active); in [3], 20 µM (active); in test [4], 2.98 µM (active); in test [5] it was 5.92 µM (active); in [6], 5.59 µM (active). For the same compound, the AC50 in test [7] is 3.38 µM (active); in [8], 7.38 µM (active); in test [9], 5.34 µM (active); in test [10] it was 4.19 µM (active); in test [11] it was 6.46 µM (active); in [12], 2.22 µM (active). Further, the AC50 is 8.4 µM (active) in [13]; 6.59 µM (active) in test [15]; 4.94 µM (active) in test [16]; 5.44 µM (active) in test [17]; 6.02 µM (active) in [18].

As to `Cc1c([N+](=O)[O-])cc2c(c1[N+](=O)[O-])C(C)(C)CC2(C)C`, the outcome in test [1], in [2], in [4], in test [5], in test [6] and in test [8] was inactive. The result in [9], in test [10], in test [11], in test [12], in [13] and in test [14] was inactive. The result in test [15], in [16], in test [17] and in test [18] was inactive. The AC50 was 3.06 µM (active) in [3] and 0.807 µM (active) in test [7].

Turning to `NC(=O)C(F)(F)C(F)(F)F`, the result in test [1], in test [2], in test [4], in [5], in test [6] and in test [7] was inactive. For the same compound, the outcome in test [19], in [8], in test [9], in [10], in test [11] and in test [12] was inactive. Moreover, the outcome in test [20], in [13], in test [15], in test [16], in [17] and in test [18] was inactive.

Consider `O=C(O)C(F)(OC(F)(F)C(F)(F)C(F)(F)F)C(F)(F)F` (stereo not drawn), for which the outcome in [1], in [2], in test [4], in test [5], in test [6] and in test [7] was inactive. In addition, the result in test [19], in test [8], in test [9], in [10], in [11] and in test [12] was inactive. The outcome in test [20], in test [13], in test [14], in test [15], in test [16] and in test [17] was inactive. Besides, the result in test [18] was inactive. Moreover, the AC50 was 18 µM (active) and 12.1 µM (active) in [8]; 1.41 µM (active) in [13].

In the case of `COP(=O)(CCC(=O)NCO)OC`, the result in [1], in test [2], in test [4], in test [5], in test [6] and in [7] was inactive. Also, the outcome in test [8], in test [9], in test [10], in test [11], in test [12] and in test [13] was inactive. Further, the outcome in [15], in [16], in test [17] and in test [18] was inactive.
